Source: PubChem BioAssay
Only some compounds are listed: those with a hit (about 2.9% of all), similar ones and a draw of the others.
APOBEC3A inh = APOBEC3A ssDNA deaminase inhibitors, primary screen, selectivity assay for APOBEC3G inhibitor project, biochemical, FAM/TAMRA oligo cleavage fluorescence. inhibition, % at 20 µM. actives 0.41% (n = 330,000). recombinant A3A, FAM/TAMRA ssDNA deamination fluorescence. AID 493011, 2011. DNA dC->dU-editing enzyme APOBEC-3A (Homo sapiens), P31941;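 active = at least 40% inhibition at 20 µM here, with at most 30% in a related deaminase screen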;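 also: plate controls were A3A with DMSO for no effect and wells lacking A3A enzyme for full effect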
Target sequence (P31941 whole entry, looked up): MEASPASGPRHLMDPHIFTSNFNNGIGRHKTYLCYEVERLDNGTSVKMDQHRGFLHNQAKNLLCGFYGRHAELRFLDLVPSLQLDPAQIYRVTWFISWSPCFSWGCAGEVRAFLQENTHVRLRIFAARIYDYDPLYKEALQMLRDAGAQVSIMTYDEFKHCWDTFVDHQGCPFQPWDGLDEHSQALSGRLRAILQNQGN
H9c2 TAG inh = inhibitors of triacylglycerol accumulation, primary screen, cell-based, uHTS, fluorescence, H9c2; actives 0.66% (n = 230,000); H9c2 cells, Nile Red lipid (TAG) fluorescence; cells loaded with 200 µM oleic acid; inhibition, % at 12.5 µM; AID 651582, 2012;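 active = pattern-corrected inhibition of lipid staining of at least 50% with the nuclear-stain viability signal not falling by more than 50%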;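 also: 0% = DMSO wells and 100% = triacsin C control wells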
A3G deaminase = APOBEC3G DNA deaminase inhibitors, primary screen, biochemical, fluorescence, single-stranded DNA substrate, uHTS | inhibition, % at 20 µM | recombinant A3G, ssDNA deamination FAM/TAMRA fluorescence | DNA dC->dU-editing enzyme APOBEC-3G (Homo sapiens), Q9HC16 | actives 0.28% (n = 330,000);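 active = inhibition of at least 40% at 20 µM, with no more than 30% in the related APOBEC3A deaminase screen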;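 also: plate controls were DMSO wells with A3G for no effect and wells lacking A3G enzyme for full effect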
Target sequence (Q9HC16 whole entry, looked up): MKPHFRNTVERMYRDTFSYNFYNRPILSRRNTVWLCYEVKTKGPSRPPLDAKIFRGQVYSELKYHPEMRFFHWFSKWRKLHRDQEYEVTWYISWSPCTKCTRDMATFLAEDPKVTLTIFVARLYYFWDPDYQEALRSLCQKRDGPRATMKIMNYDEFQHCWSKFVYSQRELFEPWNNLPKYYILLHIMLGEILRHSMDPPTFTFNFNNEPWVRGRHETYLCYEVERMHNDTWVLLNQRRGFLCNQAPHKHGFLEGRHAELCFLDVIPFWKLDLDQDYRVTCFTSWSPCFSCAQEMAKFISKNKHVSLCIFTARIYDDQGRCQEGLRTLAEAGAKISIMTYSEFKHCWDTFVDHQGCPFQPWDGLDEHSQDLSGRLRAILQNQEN
Cardio protect = cardioprotection against H2O2-induced cell death, primary screen, uHTS, H9c2 cells, ATPLite luminescence | H9c2 cardiomyocytes, H2O2 injury protection, 2 h | protection from H2O2 cell death, % at 20 µM | actives 0.63% (n = 360,000);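 active = compounds giving at least 50% protection of heart cells from peroxide-induced death in the single-dose screen, raw or plate-pattern-corrected value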;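 also: 0% = DMSO wells with peroxide and 100% = DMSO wells without peroxide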
NadD inh = inhibitors of S. aureus NadD, primary screen, biochemical, colorimetric, uHTS. purified NadD enzyme, colorimetric absorbance read-out. actives 0.78% (n = 360,000). Nicotinate-nucleotide adenylyltransferase NadD (Staphylococcus aureus N315). AID 602399, 2012. inhibition, % at 20 µM; in the data active = inhibition above about 26%
PfG6PD inh = PfG6PD enzyme inhibitors, primary screen, biochemical, fluorescence intensity, uHTS | glucose-6-phosphate dehydrogenase-6-phosphogluconolactonase (Plasmodium falciparum 3D7) | PfGluPho enzyme, NADPH resazurin-diaphorase fluorescence | inhibition, % at 20 µM | actives 0.78% (n = 350,000);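 active = inhibition reaching at least a set limit at 20 µM in the primary screen, cut at about 59% in these data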;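 also: 0% = DMSO wells with substrate and 100% = DMSO wells lacking glucose-6-phosphate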
A3A conf = APOBEC3A deaminase inhibitors, retest, confirmation, selectivity assay for APOBEC3G inhibitor project, biochemical, single concentration, fluorescence readout | recombinant A3A, ssDNA deaminase UDG fluorescence assay | AID 493151, 2011 | shares compounds with APOBEC3A inh | inhibition, % at 20 µM | actives 63% (n = 1,400);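 active = inhibition reaching a set limit, 80% of the first screen's cutoff, at 20 µM in any replicate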;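 also: plate controls were DMSO wells with A3A for no effect and wells lacking A3A enzyme for full effect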
UDG ctr A3A = E. coli UDG inhibitors, confirmation, counter-screen for APOBEC3A inhibitor project, biochemical, single concentration, fluorescence, FAM/TAMRA oligo; shares compounds with APOBEC3A inh; UDG counterscreen, FAM/TAMRA uracil oligo fluorescence; inhibition, % at 20 µM; 1,000 tested, under 10 active; AID 504714, 2011; call rule not given here
* marks the source's active call; other numbers are inactive results.

`Cc1ccc(S(=O)(=O)N(CC(=O)O)Cc2ccco2)cc1` gave APOBEC3A inh 51.6*, H9c2 TAG inh 4.6, A3G deaminase 12.3, Cardio protect -2.3, NadD inh 1.2, PfG6PD inh 5.2, A3A conf 56.3* and UDG ctr A3A 0.9.
For COc1ccc(C2=[N+](C)CCn3cccc32)c(OC)c1 the results were APOBEC3A inh 62.9*, A3G deaminase 13.7, Cardio protect -4.6, NadD inh 18.7, PfG6PD inh 11.7, A3A conf 73.4* and UDG ctr A3A 3.0.
Screening CC(C)C(CO)N1CCN(Cc2ccccc2)CCC1=O (stereo not drawn) returned APOBEC3A inh 61.4*, A3G deaminase 9.5, Cardio protect -0.3, NadD inh -0.1, PfG6PD inh 6.4, A3A conf 51.3* and UDG ctr A3A 3.8.
Screening O=C1N[C@H](Cc2ccccc2)COC(=O)[C@H](Cc2ccc(F)cc2)C/C=C\C[C@@H]1CC(=O)N(CCO)Cc1ccccc1 returned APOBEC3A inh -3.8, H9c2 TAG inh 21.2, A3G deaminase -4.4, Cardio protect -2.1, NadD inh -5.8 and PfG6PD inh 16.2.
Screening CCN1/C(=C2\C(=O)N(c3ccccc3)N=C2C)C=Cc2cc(C)ccc21 returned APOBEC3A inh 49.3*, A3G deaminase 17.6, Cardio protect 3.7, NadD inh 4.2, PfG6PD inh -18.3 and A3A conf 20.5.
`CCOC(=O)c1c(/N=C/c2ccccc2O)sc2c1CCC2` gave APOBEC3A inh 97.6*, A3G deaminase -3.8, Cardio protect 0.0, NadD inh 2.6, PfG6PD inh 9.0, A3A conf -3.1 and UDG ctr A3A -2.5.
Screening CCn1c(/C=C/N(C(C)=O)c2ccccc2)[n+](CC)c2ccc(Cl)cc21 returned APOBEC3A inh 63.0*, A3G deaminase 29.1, Cardio protect -2.7, NadD inh 16.6, PfG6PD inh 0.7, A3A conf 64.5* and UDG ctr A3A 0.5.
`CCOC(=O)c1ccc2c(c1)n(CC)c(C)[n+]2CC` gave APOBEC3A inh 72.5*, H9c2 TAG inh -14.6, A3G deaminase 13.1, Cardio protect 1.9, NadD inh 15.4, PfG6PD inh 4.2, A3A conf 68.8* and UDG ctr A3A -2.4.
CCOC(=O)C1=CNS(=O)(=O)NC1c1cccc(O)c1 (stereo not drawn) was read as APOBEC3A inh -1.3, H9c2 TAG inh 91.2, A3G deaminase -2.0, Cardio protect 2.3, NadD inh -4.0 and PfG6PD inh 4.6.
For CCN1CCN(c2ccc(S(=O)(=O)N3CCCCC3)cc2NC(=O)c2cccc(C(F)(F)F)c2)CC1 the results were APOBEC3A inh 57.2*, H9c2 TAG inh 10.4, A3G deaminase 17.6, Cardio protect 4.0, NadD inh 5.4, PfG6PD inh 14.6, A3A conf 50.8* and UDG ctr A3A -0.2.
`O=C(Cc1noc2ccccc12)Nc1ccc2ccccc2c1` gave APOBEC3A inh 46.8*, A3G deaminase -3.8, Cardio protect -7.4, NadD inh -3.8, PfG6PD inh 2.9, A3A conf -33.4 and UDG ctr A3A 8.0.
Screening CCN(c1ccc(OC)cc1)S(=O)(=O)c1csc(C(=O)N2CCCC2)c1 returned APOBEC3A inh -7.2, A3G deaminase -7.8, Cardio protect 1.5, NadD inh 1.7 and PfG6PD inh -4.5.
For O=C(N/C(=C\c1ccco1)C(=O)N1CCOCC1)c1ccccc1Cl the results were APOBEC3A inh -4.5, A3G deaminase -7.6, Cardio protect 8.5, NadD inh 0.2 and PfG6PD inh 9.1.
For CC(C)Sc1nc(-c2cccs2)nc2cc(Cl)ccc12 the results were NadD inh 6.4.
Screening Fc1ccccc1Sc1ccccc1CNC1=NCCN1 returned APOBEC3A inh 62.9*, A3G deaminase -4.1, Cardio protect -5.4, NadD inh 16.6, PfG6PD inh 16.4, A3A conf 90.9* and UDG ctr A3A -0.5.
COc1ccc(Oc2ccccc2/C=N/O)cc1 was read as APOBEC3A inh -0.7, H9c2 TAG inh -7.8, A3G deaminase -3.1, Cardio protect -6.4, NadD inh -6.6 and PfG6PD inh -20.6.
`O=C(COC(=O)c1ccc(O)cc1)c1ccc2c(c1)OCCO2` gave APOBEC3A inh 3.9, H9c2 TAG inh -16.2, A3G deaminase 3.7, Cardio protect -13.7, NadD inh -5.0 and PfG6PD inh -12.9.
For CCOc1ccc(NC(=O)c2cc(C3CC3)nc3c2cnn3C(C)C)cc1OC the results were APOBEC3A inh 51.5*, H9c2 TAG inh 19.1, A3G deaminase 10.4, Cardio protect -3.8, NadD inh 0.9, PfG6PD inh 15.4 and A3A conf 28.0.
Screening CC(C)C[C@@H]1Cc2[nH][nH]c(=O)c2[C@H](c2ccc(Cl)cc2)O1 returned NadD inh 4.2.
For C/C=C(\C)CN1CCC(Oc2cc(C(=O)NC3CC3)ccc2OC)CC1 the results were APOBEC3A inh 2.2, A3G deaminase -7.9, Cardio protect 10.2, NadD inh 1.5 and PfG6PD inh -13.4.
`CCOc1ccc2ncc(S(=O)(=O)c3ccccc3)c(N3CCN(c4ccccc4)CC3)c2c1` gave APOBEC3A inh -1.5, H9c2 TAG inh 14.9, A3G deaminase -7.9, Cardio protect -1.2, NadD inh -1.3 and PfG6PD inh 3.2.
`O=[N+]([O-])c1ccccc1/C=N/NC1=NCCN1` gave APOBEC3A inh 50.3*, H9c2 TAG inh -10.6, A3G deaminase 18.7, Cardio protect 3.4, NadD inh 6.7, PfG6PD inh 5.7, A3A conf 63.6* and UDG ctr A3A 5.2.
Screening CN1CCN(c2ccc(S(=O)(=O)N3CCCCC3)cc2NC(=O)Cc2c(F)cccc2Cl)CC1 returned APOBEC3A inh 45.7*, H9c2 TAG inh 3.1, A3G deaminase -2.2, Cardio protect 14.6, NadD inh 3.1, PfG6PD inh -0.1, A3A conf 35.6* and UDG ctr A3A -0.3.
